Results reported in PubChem BioAssay (NCI).
The panel holds about 83,000 compounds, 20% with a hit somewhere; the sample as a whole holds those more often.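 Method: cells in 96-well plates; compound added at one concentration; 48 h incubation; percent growth measured; values under 10 scored active.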 Calls of active or inactive are those of the source.

Columns and labels:
Assay in all cases: NCI-60 one-dose screen, 48 h (100 = growth as untreated, 0 = no growth, -100 = all killed)
Conditions in all cases: 10 µM
RPMI-8226 leukemia = test system: RPMI-8226 leukemia
OVCAR-8 ovarian = test system: OVCAR-8 ovarian
OVCAR-5 ovarian = test system: OVCAR-5 ovarian
OVCAR-4 ovarian = test system: OVCAR-4 ovarian
SK-OV-3 ovarian = test system: SK-OV-3 ovarian
IGROV1 ovarian = test system: IGROV1 ovarian
OVCAR-3 ovarian = test system: OVCAR-3 ovarian
HS 578T breast = test system: HS 578T breast
NCI/ADR-RES ovarian = test system: NCI/ADR-RES ovarian
T-47D breast = test system: T-47D breast

Measured: growth

CN(C)CCN1C(=O)c2cccc3c(-c4ccc5ncn(C6CCCCC6)c5c4)ccc(c23)C1=O
active: RPMI-8226 leukemia 7.51%
inactive: OVCAR-8 ovarian 14.7% | OVCAR-5 ovarian 35.8% | OVCAR-4 ovarian 30.8% | SK-OV-3 ovarian 23% | IGROV1 ovarian 20.4% | OVCAR-3 ovarian 37.6% | HS 578T breast 40.8% | NCI/ADR-RES ovarian 20.1% | T-47D breast 27.8%

Cc1ccc(NC(=O)Nc2c(Cl)cccc2Cl)cn1
inactive: RPMI-8226 leukemia 62.9% | OVCAR-8 ovarian 111% | OVCAR-5 ovarian 119% | OVCAR-4 ovarian 135% | SK-OV-3 ovarian 116% | IGROV1 ovarian 85.9% | OVCAR-3 ovarian 106% | HS 578T breast 97.8% | NCI/ADR-RES ovarian 105% | T-47D breast 96.8%

COc1cc(C)ccc1C(=O)c1ccc(C)cc1OC
inactive: RPMI-8226 leukemia 21.9% | OVCAR-8 ovarian 23.9% | OVCAR-5 ovarian 46.8% | OVCAR-4 ovarian 63.1% | SK-OV-3 ovarian 17.1% | IGROV1 ovarian 37.2% | T-47D breast 50.6%
active: OVCAR-3 ovarian -39.2% | HS 578T breast -12.6% | NCI/ADR-RES ovarian -2.71%

N#CSCC1CC(O)(c2ccccc2)CC(c2ccc(Cl)cc2)O1 (stereo not given)
inactive: RPMI-8226 leukemia 18.1% | OVCAR-8 ovarian 66.7% | OVCAR-5 ovarian 101% | OVCAR-4 ovarian 40% | SK-OV-3 ovarian 102% | HS 578T breast 21% | NCI/ADR-RES ovarian 47.2% | T-47D breast 27.4%
active: IGROV1 ovarian -25.7% | OVCAR-3 ovarian -36%

Nc1ccc2cc(S(=O)(=O)O)cc(O)c2c1N=Nc1ccc(F)cc1
inactive: RPMI-8226 leukemia 106% | OVCAR-8 ovarian 107% | OVCAR-5 ovarian 99.5% | OVCAR-4 ovarian 137% | SK-OV-3 ovarian 103% | IGROV1 ovarian 120% | OVCAR-3 ovarian 117% | HS 578T breast 111% | NCI/ADR-RES ovarian 99.3% | T-47D breast 101%

Cc1cccc(NC2=C(C#N)C(=O)NC3(CCCC3)S2)c1
inactive: RPMI-8226 leukemia 90% | OVCAR-8 ovarian 100% | OVCAR-5 ovarian 103% | OVCAR-4 ovarian 103% | SK-OV-3 ovarian 103% | IGROV1 ovarian 168% | OVCAR-3 ovarian 116% | HS 578T breast 103% | NCI/ADR-RES ovarian 100% | T-47D breast 102%

c1ccc2c(c1)oc1c3cccnc3ccc21
inactive: RPMI-8226 leukemia 97.1% | OVCAR-8 ovarian 99.7% | OVCAR-5 ovarian 100% | OVCAR-4 ovarian 83% | SK-OV-3 ovarian 87.7% | IGROV1 ovarian 54.4% | OVCAR-3 ovarian 106% | HS 578T breast 93.1% | NCI/ADR-RES ovarian 99.7% | T-47D breast 39%

COc1ccc(-c2nc3sc(-c4ccccc4)c(-c4ccccc4)n3c2/C=C/C(=O)c2ccccn2)cc1
inactive: RPMI-8226 leukemia 45.7% | OVCAR-8 ovarian 67.9% | OVCAR-5 ovarian 115% | OVCAR-4 ovarian 43.7% | SK-OV-3 ovarian 103% | IGROV1 ovarian 82.6% | OVCAR-3 ovarian 81.3% | HS 578T breast 80.6% | NCI/ADR-RES ovarian 85.9% | T-47D breast 63.9%

COc1ccc(C(=O)/C=C/c2cc(-c3cc(OC)c(OC)c(OC)c3)n[nH]2)cc1
inactive: OVCAR-8 ovarian 16.1% | OVCAR-5 ovarian 47.8% | OVCAR-4 ovarian 45.6% | SK-OV-3 ovarian 25.7% | IGROV1 ovarian 43.2% | OVCAR-3 ovarian 11.1% | HS 578T breast 71.3% | NCI/ADR-RES ovarian 25.9% | T-47D breast 13.6%
active: RPMI-8226 leukemia -38.8%

COc1ccc2c(c1OC)O/C(=C\c1ncc([N+](=O)[O-])n1C)C2=O
inactive: RPMI-8226 leukemia 34.9% | OVCAR-5 ovarian 53.7% | OVCAR-4 ovarian 78.9% | SK-OV-3 ovarian 24.8% | HS 578T breast 46.5% | NCI/ADR-RES ovarian 15.1% | T-47D breast 94.8%
active: OVCAR-8 ovarian -18.2% | IGROV1 ovarian -14.8% | OVCAR-3 ovarian -24.2%

COc1ccc(Cn2c(C(N)=O)cc3c2-c2nc(N)ncc2CCC3)cc1
inactive: RPMI-8226 leukemia 85.5% | OVCAR-8 ovarian 98.6% | OVCAR-5 ovarian 87.7% | OVCAR-4 ovarian 99.7% | SK-OV-3 ovarian 104% | IGROV1 ovarian 101% | OVCAR-3 ovarian 107% | HS 578T breast 91.3% | NCI/ADR-RES ovarian 110% | T-47D breast 104%

COc1ccc([N+](=O)[O-])c(C(=O)O)c1
inactive: RPMI-8226 leukemia 110% | OVCAR-8 ovarian 101% | OVCAR-5 ovarian 102% | OVCAR-4 ovarian 102% | SK-OV-3 ovarian 99.1% | IGROV1 ovarian 108% | OVCAR-3 ovarian 102% | HS 578T breast 98.1% | NCI/ADR-RES ovarian 110% | T-47D breast 93.3%

Cc1ccc(C(=O)N2C/C(=C/c3ccc(F)cc3)C(=O)/C(=C/c3ccc(F)cc3)C2)cc1
inactive: OVCAR-8 ovarian 91.4% | OVCAR-5 ovarian 110% | OVCAR-4 ovarian 87.7% | SK-OV-3 ovarian 92.5% | IGROV1 ovarian 102% | OVCAR-3 ovarian 101% | HS 578T breast 107% | NCI/ADR-RES ovarian 82% | T-47D breast 81.9%
active: RPMI-8226 leukemia -18%

CN(C)Cc1cn(-c2ncc(-c3ccc(C(F)(F)F)cc3)c(NC3CCCCCC3)n2)nn1
inactive: RPMI-8226 leukemia 60.4% | OVCAR-8 ovarian 83.1% | OVCAR-5 ovarian 110% | OVCAR-4 ovarian 79.9% | SK-OV-3 ovarian 86.5% | IGROV1 ovarian 71.3% | OVCAR-3 ovarian 86% | HS 578T breast 93.6% | NCI/ADR-RES ovarian 91.9% | T-47D breast 81.7%

COc1ccc(-c2nc(-c3nc4cc(Cl)c(Cl)cc4[nH]3)c3ccccn23)cc1
active: OVCAR-4 ovarian -34.2% | SK-OV-3 ovarian -25.1%
inactive: RPMI-8226 leukemia 49.9% | OVCAR-8 ovarian 31.6% | OVCAR-5 ovarian 91.6% | IGROV1 ovarian 75.9% | OVCAR-3 ovarian 39% | HS 578T breast 12.9% | NCI/ADR-RES ovarian 51.4% | T-47D breast 66.5%

CC(C)(C#N)Nc1ccccc1
inactive: RPMI-8226 leukemia 105% | OVCAR-8 ovarian 105% | OVCAR-5 ovarian 100% | OVCAR-4 ovarian 99.5% | SK-OV-3 ovarian 106% | IGROV1 ovarian 121% | OVCAR-3 ovarian 124% | HS 578T breast 105% | NCI/ADR-RES ovarian 116% | T-47D breast 102%

CCOC(=O)C1(CC(C)C)CCOC1=O (stereo not given)
inactive: RPMI-8226 leukemia 95.6% | OVCAR-8 ovarian 93.8% | OVCAR-5 ovarian 97% | OVCAR-4 ovarian 95.5% | SK-OV-3 ovarian 101% | IGROV1 ovarian 119% | OVCAR-3 ovarian 104% | HS 578T breast 110% | NCI/ADR-RES ovarian 98.8% | T-47D breast 99%

CCCCCCCC(C)NCCO (stereo not given)
inactive: RPMI-8226 leukemia 107% | OVCAR-8 ovarian 98.7% | OVCAR-5 ovarian 111% | OVCAR-4 ovarian 118% | SK-OV-3 ovarian 93.6% | IGROV1 ovarian 103% | OVCAR-3 ovarian 101% | HS 578T breast 99.4% | NCI/ADR-RES ovarian 111% | T-47D breast 100%

CCCCCCCCCCCCCC[n+]1ccc(C(N)=O)cc1
active: RPMI-8226 leukemia -41.2% | OVCAR-8 ovarian 1.18% | OVCAR-5 ovarian -4.86% | OVCAR-3 ovarian -27.1% | HS 578T breast -14.5%
inactive: OVCAR-4 ovarian 32.4% | SK-OV-3 ovarian 34.3% | IGROV1 ovarian 110% | NCI/ADR-RES ovarian 96.1% | T-47D breast 46.9%

CC(C)(C)c1ccc(N2CSC(=S)N(c3ccc(C(C)(C)C)cc3)C2)cc1
inactive: RPMI-8226 leukemia 76.5% | OVCAR-8 ovarian 107% | OVCAR-5 ovarian 101% | OVCAR-4 ovarian 98.3% | SK-OV-3 ovarian 94.1% | IGROV1 ovarian 55.3% | OVCAR-3 ovarian 109% | HS 578T breast 112% | NCI/ADR-RES ovarian 96.1% | T-47D breast 81.4%

O=C(Nc1ccncc1)C(=O)c1cn(S(=O)(=O)c2cccc(Cl)c2)c2ccccc12
inactive: RPMI-8226 leukemia 47.2% | OVCAR-8 ovarian 76.2% | OVCAR-5 ovarian 107% | OVCAR-4 ovarian 74.8% | SK-OV-3 ovarian 96.6% | IGROV1 ovarian 52.7% | OVCAR-3 ovarian 45.7% | HS 578T breast 86.8% | NCI/ADR-RES ovarian 43.6% | T-47D breast 70%

CC12O[C@H](C[C@@H](OC(=O)c3ccccc3)[C@H]1O)n1c3ccccc3c3c4c(c5c6ccccc6n2c5c31)C(=O)NC4=O
inactive: RPMI-8226 leukemia 54.6% | OVCAR-8 ovarian 86.5% | OVCAR-5 ovarian 59.3% | OVCAR-4 ovarian 84.5% | SK-OV-3 ovarian 12.6% | IGROV1 ovarian 62% | OVCAR-3 ovarian 103% | HS 578T breast 69.3% | NCI/ADR-RES ovarian 77.8% | T-47D breast 59.3%

O=C1OCC2=C1C(c1cccc(Cl)c1)c1cc3c(cc1N2CCO)OCCO3 (stereo not given)
active: OVCAR-8 ovarian 1.27% | OVCAR-3 ovarian -52.2% | HS 578T breast -6.14% | NCI/ADR-RES ovarian 0.234%
inactive: RPMI-8226 leukemia 20.2% | OVCAR-5 ovarian 30.3% | OVCAR-4 ovarian 56.2% | SK-OV-3 ovarian 26.1% | IGROV1 ovarian 22.2% | T-47D breast 73.5%

CCN(CC)CCC(=O)Nc1cccc2c1C(=O)c1c(c(O)c3ccccc3c1O)C2=O
inactive: RPMI-8226 leukemia 33.2% | OVCAR-8 ovarian 45.3% | OVCAR-5 ovarian 80.9% | OVCAR-4 ovarian 60.2% | SK-OV-3 ovarian 63.6% | IGROV1 ovarian 36.9% | OVCAR-3 ovarian 64.8% | HS 578T breast 76.6% | NCI/ADR-RES ovarian 46.9% | T-47D breast 41.2%

Cc1cc(N(CCCNc2ccnc3cc(Cl)ccc23)Cc2cccs2)nc(Cl)n1
inactive: OVCAR-8 ovarian 44.7% | OVCAR-5 ovarian 69.1% | OVCAR-4 ovarian 31.8% | SK-OV-3 ovarian 42.4% | IGROV1 ovarian 50.8% | OVCAR-3 ovarian 55.7% | HS 578T breast 65.4% | NCI/ADR-RES ovarian 36.4% | T-47D breast 22.1%
active: RPMI-8226 leukemia -6.73%

CN(C)C=Nc1cc(Cl)ccc1Cl
inactive: RPMI-8226 leukemia 98.9% | OVCAR-8 ovarian 114% | OVCAR-5 ovarian 104% | OVCAR-4 ovarian 99.9% | SK-OV-3 ovarian 110% | IGROV1 ovarian 118% | OVCAR-3 ovarian 113% | HS 578T breast 117% | NCI/ADR-RES ovarian 107% | T-47D breast 108%

O=C(Nc1cccc(Br)c1)c1cc(=O)[nH]c2ccccc12
inactive: RPMI-8226 leukemia 80.2% | OVCAR-8 ovarian 92.9% | OVCAR-5 ovarian 90.8% | OVCAR-4 ovarian 97.6% | SK-OV-3 ovarian 97.7% | IGROV1 ovarian 17.9% | OVCAR-3 ovarian 92.4% | HS 578T breast 105% | NCI/ADR-RES ovarian 88.6% | T-47D breast 92.1%
